Screening results deposited in PubChem BioAssay by National Center for Advancing Translational Sciences (NCATS).
Pf Dd2 inh = qHTS Primary assay for Inhibitors of Plasmodium falciparum Dd2 growth in vitro; P. falciparum Dd2 growth, SYBR Green, 72 h; Potency, µM (series often up to 28.9 µM), without a hit: top-dose activity, negative = inhibition, hits mostly inhibitors; hit rate 4.3% among 120,000; active = well fitted inhibition curve with a large enough effect;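 also: plate controls were DMSO vehicle for no effect and reference drug for full effect; nearly all actives have a fitted effect of over 65% in size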
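Readout: SYBR Green fluorescence, 485 nm excitation, 535 nm emission, after ~16 h lysis at 37C. Before that, Dd2-infected red cells (2.5% hematocrit) grew 72 h with compound, 29 uM top final concentration.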
The depositor's hits bear a star; i = inactive; [ ] = dose if it differs, or a comment. The full list was thinned out, with hits kept by preference. Potency is read from the fitted curve at half-maximal effect.

SMILES	Pf Dd2 inh
Cc1ccc(OC2(C(=O)NCc3ccccc3-n3ccnc3)CCNCC2)cc1	-29%
CN1C(=O)[C@@H]2C[C@@H](O)CN2C2(CN(Cc3ccc(F)cc3)C2)C1=O	11%[44.1 µM]
CCOC(=O)C[C@@H]1C[C@@H](C(C)C)[C@H](CNC(=O)C2CC2)C=C1C	-16%[44.1 µM]
COc1ccc(-c2nc(C)nc3c2CCN(Cc2cccn2C)CC3)cc1	i
Cc1ccccc1Nc1sc(C(=O)c2ccc3c(c2)OCO3)c(N)c1S(=O)(=O)c1ccccc1	-17%
Cc1ccc(C)c(N2CCN(C(=O)c3ccc4c(c3)N(Cc3ccc(F)cc3)C(=O)c3ccccc3S4=O)CC2)c1 (stereo not drawn)	-16%
COCCC(=O)N[C@H]1CC[C@]2(C)CC[C@@H](C(C)C(=O)NC3CCCCC3)[C@H](O)[C@H]2[C@@H]1C (stereo partly drawn)	i
Cc1ccc(OCc2occc2C(=O)N2CCC3(CC2)CNC(=O)C3)cc1	7%
Cc1ccccc1C(=O)N1CC2(Cc3ccccc3NC2=O)C1	-4%
COc1ccc(C2(C(=O)N3CCCOCCNC(=O)[C@@H]4CCC[C@@H]43)CC2)cc1	3%
O=C(NCc1nnc2c(-c3nc(C4CC4)no3)cccn12)c1cc(F)ccc1F	-23%
COc1ccc2ccc(OCc3nc(C(=O)N4CC(N5CCCCC5)C4)co3)cc2c1	8.9µM*
COc1ccc(-n2ncc(C(=O)Nc3ccc(C)cc3Cl)c2C2CCN(C(=O)OC(C)(C)C)CC2)cc1	-7%
Cc1nc2c(c(-c3ccc(O)cc3)n1)CN(Cc1cccn1C)CCC2	-31%
Cc1cc(F)ccc1CN1CCC(CO)(CN2CCCC2)CC1	i
CCNC(=O)NCC1c2cc(OC)c(OC)cc2CCN1C(=O)Nc1ccc(C)cc1 (stereo not drawn)	i
COc1cccc([S+](=O)([O-])N2CCC3(C2)NC(=O)c2ccccc2O3)c1 (stereo not drawn)	i
CN1CCC2(C1)CN(Cc1ccccc1)c1ccc(C(=O)NCC[S+](C)(=O)[O-])cc12 (stereo not drawn)	i
OC1(CN2CCC(OCc3ccccn3)CC2)CNCCOC1 (stereo not drawn)	-19%
CC(C)(C)OC(=O)N1CCC(c2c(C(=O)N3CCN(C(=O)c4ccco4)CC3)cnn2-c2ccccc2Cl)CC1	11µM*
COc1cccc(C(=O)N2CCCN(c3cc(-c4ccc(Cl)cc4)[nH]n3)CC2)c1	4µM*
O=C(Cn1c2c(c(=O)n1Cc1ccccc1)CCN(Cc1ccccc1)C2)NCc1ccc2c(c1)OCO2	-6%
CN1C[C@H](NCc2nccn2C)CCC[C@@H](C(=O)NCc2cc(F)cc(F)c2)CC1=O	15%[44.1 µM]
COc1cc(NC(=O)CCn2c(=O)oc3ccccc32)cc(OC)c1OC	14%
COc1ccc(-c2nc(CSc3nncn4c3cc3occc34)c(C)o2)cc1	10µM*
SMILES	Pf Dd2 inh
O=C(C1CCOCC1)N1CCC(Oc2ccccc2-c2nc(-c3ccccc3)no2)C1 (stereo not drawn)	i
Cc1cc(=O)n(CC(=O)Nc2ccc(Br)cc2)c(N2CCC(C)CC2)n1	-24%
O=C(Nc1ccc(Oc2ccccc2)cc1)N[C@H]1CO[C@H]2[C@@H]1OC[C@H]2OC(=O)Nc1cccc2ccccc12	i
CCn1nc(C)c(-c2cc(C(=O)NCC3Cn4cccc4C(=O)N3CCOC)no2)c1C (stereo not drawn)	i
COc1ccc([N+](=O)[O-])c(N2CC3CCC(C2)N3CC(F)(F)F)n1	-1%
COc1ccc(-c2nc(C3CC3)nc3c2CCN(CC2CC2)CC3)cc1	-11%
Cn1nc(C(=O)N2CCc3c(ncnc3N3CCOCC3)C2)ccc1=O	i
CNC(=O)[C@@H]1C[C@H](Oc2cccnc2)CN1C(=O)c1cc(C)n(C)n1	17%
COc1ccc(C(=O)N2CCC[C@H]2c2nc(-c3ccc(OC)cc3)no2)cc1	i
COc1ccc(C2Cn3cnc(-c4nc(-c5ccc(OC(C)C)cc5)no4)c3CO2)cc1 (stereo not drawn)	11µM*
COc1ccc(-c2cc(N3CCC(NC(=O)c4cc(F)ccc4Cl)CC3)n[nH]2)cc1	-11%
CCCN1CCN(C(=O)Cc2cccn2-c2ccc(F)cc2)CC1	i
COc1ccc(-c2noc(-c3cccn3CC(=O)NCCc3ccccc3)n2)cc1F	0.25µM*
C[S+](=O)([O-])Nc1cccc(Nc2cnc3ccc(-c4cccc(CO)c4)nn23)c1	-2%[44.1 µM]
COc1ccc(S(=O)(=O)N2Cc3ccccc3CC2C(=O)Nc2cccc(C)c2)cc1OC (stereo not drawn)	-13%
COc1ccc(-c2nnc3ccc(N4CCc5ccccc5C4)nn23)nc1	i
Cc1ccc(NC(=O)c2cnn3c2NC(c2ccccc2)=CC3c2ccccc2)cc1 (stereo not drawn)	i
OC(c1nc(Nc2cccc(C(F)(F)F)c2)n[nH]1)C1CC1 (stereo not drawn)	-2%[44.1 µM]
COc1ccc(C)cc1NC(=O)N(Cc1ccc2c(c1)OCO2)C1CCN(Cc2ccccc2)CC1	8.9µM*
Fc1ccc(CN2CCC3(CC(c4cccc(C(F)(F)F)c4)=NO3)C2)cc1 (stereo not drawn)	10µM*
COc1cc(C)ccc1OCCSc1nc2ccc(NC(C)=O)cc2s1	i
CC(=O)Nc1ccccc1-c1cn(C)c(=O)n2cc(COc3ccc(Cl)cc3)nc12	-12%[44.1 µM]
CCOC(=O)c1ccc(N2C(=O)c3n[nH]c(-c4ccco4)c3C2c2cccc(F)c2)cc1 (stereo not drawn)	10µM*
O=Cc1ccccc1-c1cccc(O)c1	20%[44.1 µM]
CCC1CCCCN1CCCNC(=O)c1ccc2c(c1)sc1nc(-c3ccc(F)cc3)cn12 (stereo not drawn)	1µM*
SMILES	Pf Dd2 inh
c1ccc(Nc2c(-c3ccccc3)nc3ncccn23)cc1	i
Cc1ccc(-c2cnc(C3CC3)o2)cc1S(=O)(=O)Nc1cccc(C#N)c1	-3%
Cc1ccccc1CCC1CCCNC1 (stereo not drawn)	11µM*
O=C(NCC1CCCCC1)c1ccc2c(c1)N(S(=O)(=O)c1ccccc1)CC2	4.5µM*
Cc1ccc(-c2onc(C)c2C)cc1S(=O)(=O)N1CCN(c2ccccc2F)CC1	14%
O=C(Cc1c[nH]c2ncc(-c3ccccc3)cc12)NCCCn1ccnc1	i
O=C(Nc1ccc(F)cc1)N1C[C@@H]2C[C@H](C1)c1c(NS(=O)(=O)c3ccccc3)ccc(=O)n1C2	i
O=C(CCn1c(=O)c2cccn2c2cccnc21)Nc1ccccc1C(F)(F)F	12%
COc1ccc(N2Cc3cccc(C(=O)Nc4ccc(C(C)C)cc4)c3C2=O)cc1	-9%
CC(=O)N1c2c(cc(Br)cc2S(=O)(=O)N2CCN(c3ccccc3)CC2)CC1C (stereo not drawn)	-16%
